The results in this text go back to PubChem BioAssay AID1851 (National Center for Advancing Translational Sciences (NCATS), 2009).

The structures appear in SMILES notation. Where “and” joins values, the source holds several entries; their conditions need not be identical. Equal entries are not always repeated. About 2,600 (16%) of roughly 16,000 compounds were called active. Not shown: some 20% with an inconclusive outcome. Calls come from the whole dose curve; as a rule, active = well fitted curve in the direction sought with a large enough effect; inconclusive = small, poorly fitted or top-dose-only effect, or effect the other way; inactive = no such curve, though single readings can be large or run the other way. Only a sample is shown. A structure can be active in one record and inactive in another.

Usually AC50 stands for the concentration at which the activity in the assay is half-maximal.
% is set by controls: 0 for no effect and ±100 for the full control effect.

The assay deals with Cytochrome P450 2D6 (Homo sapiens) (UniProt P10635). Briefly: Cytochrome panel assay with activity outcomes. Conditions: recombinant CYP, pro-luciferin dealkylation, luminescence, p450-cyp2d6; series mostly up to 57.1 µM; activity, negative = inhibition: at the top concentration.
Cytochrome P450 2D6 (Homo sapiens), sequence (P10635 whole entry, looked up): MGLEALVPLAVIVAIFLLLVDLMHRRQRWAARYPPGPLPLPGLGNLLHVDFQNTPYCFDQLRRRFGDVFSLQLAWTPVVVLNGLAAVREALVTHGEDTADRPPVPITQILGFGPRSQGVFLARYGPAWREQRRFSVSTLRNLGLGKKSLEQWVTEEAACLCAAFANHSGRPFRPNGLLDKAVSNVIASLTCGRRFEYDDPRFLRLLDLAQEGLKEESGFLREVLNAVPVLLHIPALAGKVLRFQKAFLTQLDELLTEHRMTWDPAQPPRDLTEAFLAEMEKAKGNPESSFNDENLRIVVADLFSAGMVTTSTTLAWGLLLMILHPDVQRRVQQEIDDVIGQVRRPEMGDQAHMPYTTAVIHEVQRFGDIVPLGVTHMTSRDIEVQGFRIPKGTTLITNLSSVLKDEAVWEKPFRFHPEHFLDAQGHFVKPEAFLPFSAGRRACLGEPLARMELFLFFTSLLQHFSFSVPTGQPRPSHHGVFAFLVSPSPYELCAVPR
Turning to `COc1ccc(CNc2ncncc2-c2ccc(C(=O)N(C)C)cc2)c(OC)c1`, the AC50 was 20 µM (active). Turning to `Cc1cccc(CNc2cc(-c3ccc(N(C)C)cc3)ncn2)c1`, the “activity, negative = inhibition” value was -15.8% (inactive). Still for that read-out and setting: then `CCCS(=O)(=O)N1CCCC(C(=O)N2CCOCC2)C1` (stereo not given), with -6.68% (inactive); and `Cc1noc(C)c1C(=O)N1CCC2(CCN(C(=O)NC(C)C)CC2)CC1`, with 11.3% (inactive). Same read-out and setting: then `Cc1cc2c(c(=O)o1)[C@@H](O)[C@H]1O[C@@H]1C2=O`, with 3.46% [at 11.4 µM] (inactive); and `Cc1cc(-c2n[nH]c(=S)o2)c(C)n1-c1ccccc1`, with -6.27% (inactive). Regarding `O=C(NCCCN1CCCC1=O)c1ccc(CNS(=O)(=O)c2ccc(F)cc2)cc1`, the “activity, negative = inhibition” value was -13% (inactive). On the same count and under the same terms, next, `C[C@@H](CCc1ccc(O)cc1)NCCc1ccc(O)c(O)c1`: -10.3% [at 25.6 µM] (inactive).

With `COc1cc(OC)cc(C(=O)Nn2cc(C(=O)N3CCN(C)CC3)c3ccccc3c2=O)c1`, the “activity, negative = inhibition” value was -15.2% (inactive). Same read-out and setting: next, `CC(C)=CCC/C(C)=C/CO/N=C1/C[C@@H](O)[C@@H](O)[C@@H]2[C@@H]3C(=O)N(Cc4ccc5c(c4)OCO5)C(=O)[C@H]3CC[C@@H]12`: -7.94% [at 11.4 µM] (inactive); `CO[C@@H]1COC(=O)[C@@H](CCSC)NC(=O)C/C=C\[C@@H](C)COC(=O)[C@H](C)NC(=O)C/C=C\[C@H]1C`: 6.23% [at 11.4 µM] (inactive). Same read-out and setting: then `N#Cc1cccc(NC(=O)N2CCCC3(CCN(C(=O)c4csnn4)CC3)C2)c1`, with -2.2% (inactive).

In the case of `CCOc1cc(/C=N/NC(=O)COc2cccc(C)c2)ccc1OC(=O)c1cccs1`, the “activity, negative = inhibition” value is -17.2% (inactive). On to `CN1CCN(CCCNC(=O)C2CCN(c3nnc(-n4cccc4)s3)CC2)CC1`, for which the “activity, negative = inhibition” value was -2.02% (inactive). Regarding `CC1=NS(=O)(=O)c2cc(Cl)ccc2N1`, the AC50 result was “inactive and 7.94 µM (active)”. Regarding `O=C1NC(c2ccccc2)=NC1(NS(=O)(=O)c1ccccc1)C(F)(F)F` (stereo not given), the AC50 result is “inactive”.

For `Cc1nc2nc(-c3ccc(Cl)cc3)nn2c(C)c1Cl`, the “activity, negative = inhibition” value was -3.06% (inactive). As for `Cc1cc(C)n(C(=O)c2cc3ccccc3c(=O)o2)n1`, the “activity, negative = inhibition” value is 4.28% (inactive).

For the compound `COc1cccc(-c2nc(NCc3cccs3)c3ccccc3n2)c1`, the AC50 was 12.6 µM (active). With `C[C@@H]1/C=C\CC(=O)OC[C@H](C)C(=O)N2CCC[C@@H]2C(=O)OC1`, the activity, negative = inhibition is 7.63% [at 11.4 µM] (inactive).

As for `C1CCC(N=C(NC23CC4CC(CC(C4)C2)C3)N2CCOCC2)CC1`, the concentration at half-maximal activity (AC50) is 0.631 µM (active).

Take `COc1ccc(CNCCc2ccccc2)cc1OCC(N)=O`: the AC50 was 0.398 µM (active). As to `CC(Oc1ccccc1)C(=O)Nc1nc2c(s1)C(=O)CC(C)(C)C2` (stereo not given), the “activity, negative = inhibition” value was -26.1% (inactive). On the same count and under the same terms, next, `COCCN1CN=C(Nc2nc3ccccc3o2)NC1`: 12% (inactive); `CCn1c(C)c(C)c2cc(C(=O)Nc3cccc(Cl)c3)ccc21`: -26.9% (inactive); `CC1(C)CC2(CC(c3cccs3)c3cc(Cl)c(O)cc3O2)NC(=S)N1` (stereo not given): -28.9% (inactive).

As to `COCCNc1cc(-c2ccccc2C(F)(F)F)ncn1`, the “activity, negative = inhibition” value is 3.95% (inactive).

For `COc1ccc(-c2nnn(CC(=O)N(CC(=O)NCCC(C)C)Cc3cccs3)n2)cc1OC`, the concentration at half-maximal activity (AC50) was 11.2 µM (active). Turning to `Oc1c(CN2CCCCC2)cc(Br)c2cccnc12`, the AC50 is 7.94 µM (active). Consider `COc1ccc(CNc2ncnc3ccc(-c4ccoc4)cc23)c(OC)c1`, for which the concentration at half-maximal activity (AC50) is 10 µM (active). For `COc1ncc2ncc(=O)n(C)c2n1`, the “activity, negative = inhibition” value is -2.66% (inactive). Consider `CC1=C(C)/C(=N\OC(=O)/C=C/c2ccccc2)C=CC1=O`, for which the “activity, negative = inhibition” value is -17.9% (inactive). On the same count and under the same terms, then `CCNc1nnc(-c2ccncc2)s1`, with -6.69% (inactive). Same read-out and setting: next, `CCOc1ccc(/C(O)=C2\C(=O)C(=O)N(CCOCCO)C2c2ccccc2OC)cc1` (stereo not given): -1.52% (inactive). On the same count and under the same terms, then `COC(=O)C(NC(=O)c1ccc(Cl)cc1)(Nc1nc(C)cs1)C(F)(F)F` (stereo not given), with -25.8% (inactive); and `C#CCCCO/N=C1/C[C@@H](O)[C@@H](O)[C@@H]2[C@@H]3C(=O)N(Cc4ccccc4)C(=O)[C@H]3CC[C@@H]12`, with 19.7% [at 11.4 µM] (inactive). Regarding `CC1CCN(c2ccccc2NC(=S)NC(=O)c2cccs2)CC1`, the AC50 was 0.2 µM (active). On to `COc1ccc(O)c(/C=N/NC(=O)c2ccc(OCc3cccc(Br)c3)cc2)c1`, for which the “activity, negative = inhibition” value is -5.88% (inactive).

For the compound `COc1cc(CNn2nnnc2N)ccc1OCc1c(Cl)cccc1Cl`, the “activity, negative = inhibition” value is 0.965% (inactive).

Consider `COc1cc(N)c(Cl)cc1C(=O)NC1CCN(Cc2ccccc2)CC1`, for which the concentration at half-maximal activity (AC50) was 0.0126 µM (active).

Turning to `CC(C)C12CC[C@@]3(CC[C@H]4[C@@](C)(CCC[C@]4(C)C(=O)O)[C@@H]3C1)[C@@H](CN)C2`, the activity, negative = inhibition was 6.15% [at 11.4 µM] (inactive). The same measure, in the same setting: then `CCc1nnc(NC(=O)C2CCN(C(=O)NC3CCCCC3)CC2)s1`, with 35.1% (inactive). Consider `COc1cc2nc(N(C)CCCNC(=O)[C@@H]3CCCO3)nc(N)c2cc1OC`, for which the “activity, negative = inhibition” value is -16% [at 25.6 µM] (inactive). On to `Cn1c(=O)c2cn(-c3ccccc3)cc2n(C)c1=O`, for which the “activity, negative = inhibition” value is -12.6% (inactive).

In the case of `Cc1[nH]nc(-c2ccc(O)cc2O)c1-c1ccc(Cl)cc1`, the half-maximal activity concentration (AC50) is 3.55 µM (active).

`COC(=O)C1CSC(C(=O)OC)N1C(=O)Nc1ccccc1` (stereo not given): the “activity, negative = inhibition” value was 27.1% (inactive). Consider `O=C(OCCNC(=O)c1ccc2ccccc2n1)c1ccc(F)cc1`, for which the AC50 is 15.8 µM (active). Regarding `COc1ccc2c(c1)CCCC21NC(=O)N(CC(N)=O)C1=O` (stereo not given), the “activity, negative = inhibition” value is 11.4% (inactive).

As for `COc1ccc(-n2c(=O)c(C)nc3cnc(Nc4cccc(OC)c4)nc32)cc1`, the “activity, negative = inhibition” value is -12.9% (inactive). Still for that read-out and setting: then `CCOC(=O)C1CCN(C(=O)C2CCN(c3nc4ccc(OC)cc4s3)CC2)CC1`, with -25.3% (inactive).
